# Laboratory results from PubChem BioAssay (NCI).
# About 79,000 compounds went through this panel and 15% of them were active in at least one assay; those are over-represented in the sample as a whole. The source made the active and inactive calls. Cut-off read from the data, not from the text of the source: active = growth inhibition above about 70%; inactive = the rest.
# Assay: NCI Yeast Anticancer Drug Screen. Data for the bub3 strain (AID 167)
# Details: S. cerevisiae bub3 mutant strain, at 50.0 µM, active compounds read high
# In short: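 Part of a panel of yeast mutants defective in DNA damage repair or cell cycle regulation. Each strain is grown with compound, and inhibition is calculated relative to solvent-treated cultures.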
row,SMILES,growth inhibition
1,CN(C)CCNS(=O)(=O)N(C)C,-51.8% (inactive)
2,CC12CCC(C/C1=N\O)C2(C)CBr (stereo not given),-2.3% (inactive)
3,CCC(C)C(NN)C(=O)O (stereo not given),0% (inactive)
4,O=C(O)Cc1c(-c2ccccc2)nc(=S)[nH]c1-c1[nH]c(=S)nc(-c2ccccc2)c1CC(=O)O,2.15% (inactive)
5,O=c1c([OH2+])c(-c2ccc(O)cc2[O-])oc2cc(O)cc([O-])c12.O=c1c([OH2+])c(-c2ccc(O)cc2[O-])oc2cc(O)cc([O-])c12.[Ti+4],2.55% (inactive)
6,Cc1ccc([N+](=O)[O-])cc1NC(=O)COc1ccc(Cl)cc1Cl,1.85% (inactive)
7,COc1ccc(/C=N/Nc2nc(C)c(C)s2)cc1,7.35% (inactive)
8,CC1=CC(=O)C(CCC#N)C(C)(C)C1 (stereo not given),5.85% (inactive)
9,NNC(=O)CC(N)C(=O)O (stereo not given),1.15% (inactive)
10,CCCCN(CCCC)C(=O)OCC,19.2% (inactive)
11,COc1cc(C=O)ccc1OC(=O)Nc1cccc(Cl)c1C,37.2% (inactive)
12,O=C(c1cccc([N+](=O)[O-])c1)c1cccs1,-5.2% (inactive)
13,Cc1ccc(S(=O)(=O)Oc2ccccc2C(=O)O)cc1,14.4% (inactive)
14,CC(C)C1CC(C)(C)C2CC3OC(C(C)C)CC(C)(C)C3CC2O1 (stereo not given),-10.3% (inactive)
15,O=C(/C=C/c1ccc(O)cc1)c1ccc(Cl)cc1,20.4% (inactive)
16,CCOC(=O)NC(=S)Nc1ccn(C)c1,1.65% (inactive)
17,COC(=O)c1c2c(cc3c1CCC3)CCC2,32.9% (inactive)
18,Cc1ccnc(NCc2ccccn2)c1,1.3% (inactive)
19,Cc1cc(O)cc2oc(=O)ccc12,-11.7% (inactive)
20,CCOC(=O)c1c2ccc(/C=C/c3ccccn3)ccc-2c(C(=O)OCC)c1N,0.9% (inactive)

row,SMILES,growth inhibition
1,CC[C@H]1CN(C)[C@H]2Cc3c([nH]c4ccccc34)C(=O)C[C@H]1C2C(=O)OC (stereo not given in full),-1.65% (inactive)
2,CC1=Nc2ccccc2NC2(C1)C(C1COC(C)(C)O1)OC1OC(C)(C)OC12 (stereo not given),2.1% (inactive)
3,CCOC(=O)c1nc2ccc(C(F)(F)F)cc2nc1Nc1cc(OC)c(OC)c(OC)c1,-13.6% (inactive)
4,Cc1cc(OCCOC(=O)Nc2ccccc2C(F)(F)F)cc(C)c1Cl,-3.5% (inactive)
5,COC(=O)NC1(NC(=O)OC)NC(=O)c2cc(OC)c(OC)cc2N1,6.55% (inactive)
6,CC1=Nc2ccccc2S/C1=C(/C)NN,1.8% (inactive)
7,O=C(O)/C=C\C(=O)Nc1ccc(S(=O)(=O)Nc2nccs2)cc1,1.6% (inactive)
8,COC(=O)c1ccc(C(=O)c2ccccc2)cc1,14.2% (inactive)
9,CS(=O)(=O)Nc1cccc(C(=O)NN)c1,-11.7% (inactive)
10,CCOP(=O)(OCC)C(C)(CC)NC1=NC(C(F)(F)F)(C(F)(F)F)NC(=O)N1 (stereo not given),-0.5% (inactive)
11,NC1=NN(c2c(Cl)cc(Cl)cc2Cl)C(=O)C1,33% (inactive)
12,CCCCNC(=S)N(CCCC)CCCC,30.9% (inactive)
13,COc1ccc(CCCN2c3ccccc3Sc3ccccc32)cc1,-19.9% (inactive)
14,C=CC(C)(C)C1=CC(=O)C(OC)=CC1=O,4.15% (inactive)
15,O=c1[nH]nc(-c2ccccc2)c2c1[nH]c1ccccc12,-12.4% (inactive)
16,CC1=CNNc2ccccc21,-14.4% (inactive)
17,S=C1Cc2c(-c3ccc(Br)cc3)cc(-c3ccccc3)nc2-c2ccccc2N1,22.9% (inactive)
18,O=c1[nH]c(=O)c2nccnc2[nH]1,5% (inactive)
19,CC1CN(C(=O)OCC23COC4(C)CCC(C)(OC2)N34)CC(C)O1 (stereo not given),-0.7% (inactive)
20,O=C(Nc1nncs1)c1ccncc1,-28.8% (inactive)
